Test results taken from the supplement of paper PMC10849652.
About 7,900 targets were measured; listed, in parts, are those with a hit and a random draw of the rest. About 0.6% of all pairs of compound and target were hits. Values without a mark were called inactive.

Columns and labels:
Experiment in all cases: log2 fold change, soluble protein after heating vs DMSO (PISA); higher = thermal stabilisation; K562 cells, 10 uM, 30 min; active = over 0.2 and 3.5 SD of the protein, either way, in both replicates (recomputed)
bafetinib = compound: Cc1ccc(NC(=O)c2ccc(CN3CC[C@H](N(C)C)C3)c(C(F)(F)F)c2)cc1Nc1nccc(-c2cncnc2)n1 [bafetinib]
Procedure, shortened: (§1)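 For each measurement, 10 μM compound was applied for 30 min to K562 cells at 2×10^6 cells/mL. Aliquots were heated for 3 min across 48°C-58°C, pooled, and extracted in PBS with 0.5% NP-40 at 4°C; the supernatant after 21,000xg for 90 min was soluble protein. This was quantified by TMTpro 16plex LC-MS/MS with channel sums equalised, and thermal stability was reported relative to control samples from duplicates, on a log2 fold-change scale.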

[1] = compound: Cc1cccc(CC(=O)N2CCc3c2ccc(-c2cn(C)c4ncnc(N)c24)c3F)n1
Procedure, shortened: as §1

nilotinib = compound: Cc1cn(-c2cc(NC(=O)c3ccc(C)c(Nc4nccc(-c5cccnc5)n4)c3)cc(C(F)(F)F)c2)cn1 [nilotinib]
Procedure, shortened: as §1

[2] = compound: Cc1nc(Nc2n[nH]c3c2CN(C(=O)N[C@H](CN(C)C)c2ccccc2)C3(C)C)c2sccc2n1
Procedure, shortened: as §1

dasatinib = compound: Cc1nc(Nc2ncc(C(=O)Nc3c(C)cccc3Cl)s2)cc(N2CCN(CCO)CC2)n1 [dasatinib]
Procedure, shortened: as §1

[3] = compound: Cc1ncc(-c2ccnc(Nc3ccc(S(C)(=O)=O)cc3)n2)n1C(C)C
Procedure, shortened: as §1

[4] = compound: Cn1cc(-c2ccc3c(c2)CCN3C(=O)Cc2cccc(C(F)(F)F)c2)c2c(N)ncnc21
Procedure, shortened: as §1

[5] = compound: Cn1cc(-c2ccc3nnc(C(F)(F)c4ccc5ncccc5c4)n3n2)cn1
Procedure, shortened: as §1

tipifarnib = compound: Cn1cncc1[C@@](N)(c1ccc(Cl)cc1)c1ccc2c(c1)c(-c1cccc(Cl)c1)cc(=O)n2C [tipifarnib]
Procedure, shortened: as §1

mubritinib = compound: FC(F)(F)c1ccc(/C=C/c2nc(COc3ccc(CCCCn4ccnn4)cc3)co2)cc1 [mubritinib]
Procedure, shortened: as §1

UniProt Q8N0X7, sequence (Q8N0X7 whole entry, looked up): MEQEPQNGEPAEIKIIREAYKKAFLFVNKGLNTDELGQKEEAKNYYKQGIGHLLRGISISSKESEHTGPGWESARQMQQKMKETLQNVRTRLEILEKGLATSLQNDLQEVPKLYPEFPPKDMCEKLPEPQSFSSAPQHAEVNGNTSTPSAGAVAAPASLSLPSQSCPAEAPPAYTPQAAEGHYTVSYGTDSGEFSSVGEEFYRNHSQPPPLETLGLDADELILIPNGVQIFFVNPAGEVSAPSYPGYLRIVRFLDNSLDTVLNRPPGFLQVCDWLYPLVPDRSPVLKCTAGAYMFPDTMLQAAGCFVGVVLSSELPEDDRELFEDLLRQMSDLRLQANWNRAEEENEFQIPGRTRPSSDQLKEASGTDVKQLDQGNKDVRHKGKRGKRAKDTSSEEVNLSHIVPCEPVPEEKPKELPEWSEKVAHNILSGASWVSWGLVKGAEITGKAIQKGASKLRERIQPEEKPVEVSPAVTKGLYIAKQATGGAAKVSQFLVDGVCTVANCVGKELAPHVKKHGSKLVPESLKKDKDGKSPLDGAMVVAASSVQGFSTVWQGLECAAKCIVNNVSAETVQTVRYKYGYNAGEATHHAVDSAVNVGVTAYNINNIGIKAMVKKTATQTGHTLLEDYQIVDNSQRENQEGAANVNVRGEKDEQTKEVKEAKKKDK
UniProt P23497, sequence (P23497 whole entry, looked up): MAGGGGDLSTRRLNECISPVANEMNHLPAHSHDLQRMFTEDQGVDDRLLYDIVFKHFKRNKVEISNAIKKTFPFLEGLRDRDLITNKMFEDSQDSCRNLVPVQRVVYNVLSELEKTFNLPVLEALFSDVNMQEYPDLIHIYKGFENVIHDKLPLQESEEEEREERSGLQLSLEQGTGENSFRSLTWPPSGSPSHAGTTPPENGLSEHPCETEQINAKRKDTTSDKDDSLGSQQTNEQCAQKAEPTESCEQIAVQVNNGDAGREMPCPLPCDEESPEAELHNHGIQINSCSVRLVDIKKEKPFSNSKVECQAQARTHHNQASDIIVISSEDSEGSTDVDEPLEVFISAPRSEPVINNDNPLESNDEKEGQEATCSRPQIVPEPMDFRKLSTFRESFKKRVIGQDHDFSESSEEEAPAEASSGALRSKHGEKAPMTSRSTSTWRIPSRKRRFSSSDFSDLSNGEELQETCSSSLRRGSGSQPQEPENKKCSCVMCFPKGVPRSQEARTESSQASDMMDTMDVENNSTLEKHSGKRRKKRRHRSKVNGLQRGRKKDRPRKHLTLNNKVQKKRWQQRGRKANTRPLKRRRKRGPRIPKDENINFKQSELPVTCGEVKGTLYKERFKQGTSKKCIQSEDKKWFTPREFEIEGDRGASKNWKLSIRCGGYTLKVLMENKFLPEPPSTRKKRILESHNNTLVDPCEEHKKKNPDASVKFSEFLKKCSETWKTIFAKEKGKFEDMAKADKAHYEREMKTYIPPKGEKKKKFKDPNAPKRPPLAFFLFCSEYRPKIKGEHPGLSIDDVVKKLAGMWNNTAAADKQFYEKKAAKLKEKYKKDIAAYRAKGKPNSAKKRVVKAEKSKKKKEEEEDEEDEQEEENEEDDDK
UniProt Q9Y5L4, sequence (Q9Y5L4 whole entry, looked up): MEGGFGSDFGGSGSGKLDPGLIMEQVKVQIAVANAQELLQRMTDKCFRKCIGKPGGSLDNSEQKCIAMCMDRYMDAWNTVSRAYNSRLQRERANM
UniProt O14776, sequence (O14776 whole entry, looked up): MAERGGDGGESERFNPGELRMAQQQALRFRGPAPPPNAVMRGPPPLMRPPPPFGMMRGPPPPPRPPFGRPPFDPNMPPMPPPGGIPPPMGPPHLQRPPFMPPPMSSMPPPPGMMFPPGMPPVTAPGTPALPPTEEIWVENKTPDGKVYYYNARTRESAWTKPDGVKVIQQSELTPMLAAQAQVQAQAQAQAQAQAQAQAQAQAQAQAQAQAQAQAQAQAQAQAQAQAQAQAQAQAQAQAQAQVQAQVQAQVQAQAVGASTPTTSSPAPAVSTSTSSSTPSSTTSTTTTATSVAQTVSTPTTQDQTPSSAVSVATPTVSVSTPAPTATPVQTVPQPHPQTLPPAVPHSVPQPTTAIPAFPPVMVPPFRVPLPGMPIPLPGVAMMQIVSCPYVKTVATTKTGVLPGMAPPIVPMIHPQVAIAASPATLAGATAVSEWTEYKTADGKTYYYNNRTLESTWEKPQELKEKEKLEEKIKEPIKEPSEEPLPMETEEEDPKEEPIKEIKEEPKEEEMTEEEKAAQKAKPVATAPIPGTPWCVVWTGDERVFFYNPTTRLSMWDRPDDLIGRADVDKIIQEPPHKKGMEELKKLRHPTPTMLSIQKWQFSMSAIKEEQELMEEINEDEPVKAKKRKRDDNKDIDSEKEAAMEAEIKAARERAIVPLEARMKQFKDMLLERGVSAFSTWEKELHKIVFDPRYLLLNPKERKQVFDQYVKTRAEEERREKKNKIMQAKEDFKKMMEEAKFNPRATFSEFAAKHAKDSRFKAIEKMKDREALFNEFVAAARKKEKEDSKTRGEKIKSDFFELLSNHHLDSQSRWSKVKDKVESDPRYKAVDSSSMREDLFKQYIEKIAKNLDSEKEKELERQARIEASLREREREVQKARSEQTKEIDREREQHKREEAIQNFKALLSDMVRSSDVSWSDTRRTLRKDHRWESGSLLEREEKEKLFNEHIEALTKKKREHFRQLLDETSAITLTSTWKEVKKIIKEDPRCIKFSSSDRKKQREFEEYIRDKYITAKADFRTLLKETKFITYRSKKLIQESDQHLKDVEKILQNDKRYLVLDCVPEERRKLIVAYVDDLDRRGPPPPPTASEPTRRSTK
UniProt Q969Z0, sequence (Q969Z0 whole entry, looked up): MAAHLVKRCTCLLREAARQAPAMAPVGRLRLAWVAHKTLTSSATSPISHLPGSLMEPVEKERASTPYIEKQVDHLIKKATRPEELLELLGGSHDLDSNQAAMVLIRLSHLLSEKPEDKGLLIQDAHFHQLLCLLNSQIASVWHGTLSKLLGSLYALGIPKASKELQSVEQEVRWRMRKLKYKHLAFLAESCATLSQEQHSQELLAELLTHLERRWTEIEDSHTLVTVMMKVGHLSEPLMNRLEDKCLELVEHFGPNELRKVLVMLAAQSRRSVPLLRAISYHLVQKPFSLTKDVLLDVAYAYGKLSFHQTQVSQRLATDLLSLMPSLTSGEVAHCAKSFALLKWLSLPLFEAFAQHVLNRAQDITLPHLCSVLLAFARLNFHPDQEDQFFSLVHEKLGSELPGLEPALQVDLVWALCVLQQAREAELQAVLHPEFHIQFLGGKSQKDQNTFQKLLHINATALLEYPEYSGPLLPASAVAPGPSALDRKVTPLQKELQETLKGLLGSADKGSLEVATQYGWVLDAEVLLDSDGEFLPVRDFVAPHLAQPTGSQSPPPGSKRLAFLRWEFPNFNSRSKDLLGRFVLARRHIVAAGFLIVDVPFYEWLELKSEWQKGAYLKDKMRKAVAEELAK
UniProt Q8TC07, sequence (Q8TC07 whole entry, looked up): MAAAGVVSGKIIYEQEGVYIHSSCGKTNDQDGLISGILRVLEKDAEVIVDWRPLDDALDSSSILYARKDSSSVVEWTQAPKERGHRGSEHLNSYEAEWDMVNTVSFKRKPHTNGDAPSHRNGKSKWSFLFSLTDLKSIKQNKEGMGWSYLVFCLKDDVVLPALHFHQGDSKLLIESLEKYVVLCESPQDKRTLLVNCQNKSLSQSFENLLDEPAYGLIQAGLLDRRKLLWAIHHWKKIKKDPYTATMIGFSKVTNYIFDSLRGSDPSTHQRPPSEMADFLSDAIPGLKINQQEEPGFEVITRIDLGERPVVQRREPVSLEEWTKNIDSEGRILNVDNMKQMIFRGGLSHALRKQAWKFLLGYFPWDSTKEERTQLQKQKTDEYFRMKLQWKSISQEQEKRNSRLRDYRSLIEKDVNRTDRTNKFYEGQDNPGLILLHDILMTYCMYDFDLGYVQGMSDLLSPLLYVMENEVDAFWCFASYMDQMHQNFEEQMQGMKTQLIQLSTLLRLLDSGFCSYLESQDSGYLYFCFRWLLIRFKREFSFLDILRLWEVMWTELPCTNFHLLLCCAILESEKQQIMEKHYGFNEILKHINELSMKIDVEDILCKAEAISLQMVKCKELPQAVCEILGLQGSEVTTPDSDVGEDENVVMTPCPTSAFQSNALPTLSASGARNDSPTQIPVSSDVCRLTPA
UniProt O95772, sequence (O95772 whole entry, looked up): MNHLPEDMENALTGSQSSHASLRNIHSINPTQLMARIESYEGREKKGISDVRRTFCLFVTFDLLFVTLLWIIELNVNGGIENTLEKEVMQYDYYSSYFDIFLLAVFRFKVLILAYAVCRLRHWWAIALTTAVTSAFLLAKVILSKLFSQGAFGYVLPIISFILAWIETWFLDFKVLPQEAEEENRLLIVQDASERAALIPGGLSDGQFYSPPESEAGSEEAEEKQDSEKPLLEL
UniProt Q13501, sequence (Q13501 whole entry, looked up): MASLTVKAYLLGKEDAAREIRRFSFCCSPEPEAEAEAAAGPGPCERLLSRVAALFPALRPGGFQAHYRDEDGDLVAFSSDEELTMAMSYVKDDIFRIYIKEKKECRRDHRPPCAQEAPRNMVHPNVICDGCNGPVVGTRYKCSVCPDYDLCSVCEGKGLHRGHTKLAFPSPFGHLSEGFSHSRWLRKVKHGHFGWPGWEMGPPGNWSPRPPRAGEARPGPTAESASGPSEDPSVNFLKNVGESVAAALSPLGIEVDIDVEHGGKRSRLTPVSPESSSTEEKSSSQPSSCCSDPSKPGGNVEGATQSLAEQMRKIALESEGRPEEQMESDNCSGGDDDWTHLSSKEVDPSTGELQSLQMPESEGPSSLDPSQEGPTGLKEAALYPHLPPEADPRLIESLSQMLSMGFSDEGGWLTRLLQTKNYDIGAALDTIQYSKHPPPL
UniProt Q9P016, sequence (Q9P016 whole entry, looked up): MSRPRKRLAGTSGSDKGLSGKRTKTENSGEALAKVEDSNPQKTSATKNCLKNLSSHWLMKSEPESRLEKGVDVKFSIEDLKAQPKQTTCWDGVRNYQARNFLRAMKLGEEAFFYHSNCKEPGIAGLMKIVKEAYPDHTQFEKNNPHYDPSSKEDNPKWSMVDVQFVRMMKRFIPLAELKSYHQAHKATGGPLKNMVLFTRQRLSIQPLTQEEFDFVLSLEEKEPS

Target	log2 fold change (bafetinib)	log2 fold change [1]	log2 fold change (nilotinib)	log2 fold change [2]	log2 fold change (dasatinib)	log2 fold change [3]	log2 fold change [4]	log2 fold change [5]	log2 fold change (tipifarnib)	log2 fold change (mubritinib)
SP100 isoform 4 (UniProt P23497)	-0.047	-0.056	-0.02	-0.061	-0.054	-0.057	0.02	0.026	-0.087	0.043
SYNE2 isoform 2 (UniProt Q8WXH0)	-0.008	0.031	-0.115	0.006	-0.019	-0.069	0.153	0.027	-0.029	0.233
SMAD9 (UniProt O15198)	-0.102	-0.226	-0.113	0.004	-0.077	-0.114	0.058	0.015	-0.069	-0.067
SPG21 (UniProt Q9NZD8)	0.158	-0.129	-0.173	-0.06	-0.087	0.171	0.022	0.027	-0.115	-0.042
SPART (UniProt Q8N0X7)	-0.041	-0.024	-0.047	-0.006	-0.117	0.051	-0.025	0.059	-0.077	0.063
TCERG1 (UniProt O14776)	0.03	0.077	-0.093	-0.24	-0.26	0.02	0.088	0.07	-0.097	0.183
SQSTM1 (UniProt Q13501)	-0.138	0.056	0.042	-0.227	-0.006	0.172	0.001	0.022	0.186	0.034
SLC25A36 (UniProt Q96CQ1)	-0.049	-0.003	-0.01	0.182	-0.136	-0.138	0.033	-0.004	-0.075	-0.078
SUCLG1 (UniProt P53597)	-0.065	-0.01	-0.077	0.029	-0.025	-0.008	0.027	0.078	-0.008	-0.273 (active)
SLIRP (UniProt Q9GZT3)	-0.156	-0.099	0.118	-0.027	-0.134	-0.073	0.131	0.075	0.031	-0.044
SMPD4 isoform 4 (UniProt Q9NXE4)	-0.031	0.122	-0.1	-0.076	-0.037	0.025	0.098	0.04	-0.016	0.148
TBC1D10B (UniProt Q4KMP7)	-0.01	0.022	0.013	-0.09	-0.064	-0.149	0.07	0	0.039	0.013
TBRG4 (UniProt Q969Z0)	-0.137	-0.035	-0.027	-0.291	-0.513	0.006	0.095	0.003	-0.317	-0.277
STARD3NL (UniProt O95772)	0.011	-0.008	-0.007	0.027	0.075	-0.001	-0.048	0.025	-0.064	-0.006
SLC25A4 (UniProt P12235)	-0.027	-0.097	-0.004	-0.03	0.033	-0.014	0.022	-0.005	0.026	-0.024
STRN (UniProt O43815)	-0.016	0.063	0.014	0.048	-0.068	-0.008	0.022	-0.064	0	0.021
SNX1 (UniProt Q13596)	-0.149	0.146	-0.133	0	-0.191	-0.45 (active)	0.07	-0.028	-0.002	0.057
SUPT16H (UniProt Q9Y5B9)	0.006	0.049	0.011	-0.088	-0.269	-0.103	0.073	0.108	-0.088	0.047
STARD9 (UniProt Q9P2P6)	0.012	-0.029	0.016	0.157	0.091	0.002	0.076	0.047	0.07	0.129
SMAP2 (UniProt Q8WU79)	0.01	-0.025	-0.078	-0.039	-0.135	0.044	-0.022	-0.004	-0.014	0.018
TIAL1 isoform 2 (UniProt Q01085)	-0.072	-0.028	-0.023	0.036	-0.021	0.074	0.009	-0.001	0.015	0.013
TBC1D5 isoform 2 (UniProt Q92609)	-0.126	0.017	-0.076	-0.052	-0.232	0.007	-0.067	-0.005	-0.177	-0.017
STK26 (UniProt Q9P289)	-0.057	0.026	-0.089	0.198	-0.319 (active)	-0.057	-0.058	0.015	-0.036	-0.036
TMBIM1 (UniProt Q969X1)	0.068	-0.07	0.168	-0.044	-0.01	0.149	-0.06	-0.105	-0.318	0.025
SUN2 (UniProt Q9UH99)	-0.04	0.016	-0.007	-0.036	0.004	-0.071	-0.052	-0.008	0.013	-0.064
TBC1D15 isoform 3 (UniProt Q8TC07)	-0.026	0.059	-0.116	-0.098	-0.133	-0.004	-0.052	0.011	-0.134	0.054
TARS2 (UniProt Q9BW92)	-0.081	0.114	-0.094	-0.003	-0.055	0	0.084	0.022	-0.119	0.013
SYF2 (UniProt O95926)	-0.198	0.021	-0.017	0.25	0.119	0.308	-0.193	-0.021	0.027	-0.002
TIMM13 (UniProt Q9Y5L4)	0.086	0.156	0.018	-0.017	0	0.035	0.07	-0.003	-0.111	0.005
THYN1 (UniProt Q9P016)	0.009	-0.028	-0.021	0.044	-0.097	-0.009	-0.015	0.013	-0.036	0.031
